High-throughput results deposited in PubChem BioAssay by The Scripps Research Institute Molecular Screening Center.
TTR transcr act – TTR transcription activation, primary screen. 92,000 compounds, 1.3% hits. AID 1117267. activation, % at 16.7 µM. SH-SY5Y TTR promoter Gaussia luciferase, luminescence; 100% = recombinant luciferase protein wells;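 active = activation above the mean of all tested compounds plus 3 SD, cut at about 9.5% in these data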;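 also: cells exposed to compounds for one day before reading; 0% = median of all test compound wells on the plate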
HuH7 TTR inh – HuH7 TTR transcription inhibition, counter-screen. shares compounds with TTR transcr act. HuH7 TTR promoter-Gaussia luciferase reporter, luminescence. inhibition, % at 16.7 µM. 1,100 compounds, 4% hits;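 active = average inhibition above the solvent-only control wells' mean plus 3 SD, cut at about 15% in these data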;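 also: 0% = cells with DMSO only and 100% = cells with inhibitor control FD; inhibitors lower well luminescence so higher value means more inhibition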
TTR act confirm – human TTR transcription activation, confirmation; SHSY5Y TTR promoter Gaussia luciferase, luminescence; 100% = purified Lucia enzyme wells, no cells; shares compounds with TTR transcr act; 1,100 tested, under 10 active; activation, % at 16.7 µM;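 active = mean activation above a set limit taken from the earlier primary screen, cut at about 11% in these data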;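 also: 0% = DMSO-treated cells and 100% = recombinant Lucia luciferase without cells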
* = called active by the depositor. The entries come from a sample that favours hits as a whole.

SMILES	TTR transcr act	others
CCOC(=O)c1sc(N)nc1C(F)(F)F	-1
CC(=O)c1cc(-c2ccc(S(C)(=O)=O)cc2)c(=O)n2c1CCC2	3
COC(=O)[C@]12C[C@H](CC(=O)NCc3cccs3)C(=O)N(Cc3ccc(Cl)cc3Cl)C1=C[C@H](C(C)C)O[C@@H]2C1CC1	0
CCc1nnc(NC(=O)CSc2nnc(-c3cc4ccccc4cc3O)n2CCOC)s1	0
C[C@H]1[C@H](c2ccccc2)OC(O)([C@H](Cc2ccccc2)NC(=O)OC(C)(C)C)CN1C (stereo partly drawn)	0
CN(C)Cc1cc2ccccc2c2c1COC2	12*	HuH7 TTR inh=-13;TTR act confirm=-1
O=C/C(=C\Nc1ccc(Br)cc1)c1nc2ccccc2o1	3
COc1ccc(Cl)cc1NC(=O)c1cc(-c2ccccc2)on1	12*	HuH7 TTR inh=11;TTR act confirm=0
CN(C)CCCNC(=O)c1cc(C(=O)C2CCCCC2)c[nH]1	0
C[C@@H]1CCN(C2CC2)S(=O)(=O)c2c(cccc2N2CC[C@@H](O)C2)O1	3
CCN1C(=NCCc2ccc([N+](=O)[O-])cc2)N[C@@H](c2ccccc2)[C@H](C(=O)OC)[C@H]1C	3
C#CCNC(=O)C[C@H]1C[C@@]2(C(=O)OCC)CCCC3=C2N(CCC3)C1=O	1
C/C(=N\OC(=O)c1ccc(F)cc1)c1ccc(F)c(F)c1	0
CC(C)[C@H]1/C(=C/C2CC2)N2C(=O)C[C@H](c3ccccc3)N=C2N1C	4
COc1ccc(/C=N/NC(=O)c2cccc(OC(F)(F)C(F)F)c2)c(OC)c1OC	1
COc1cccc2cc(C(C)N(CCCN3CCOCC3)C(=S)Nc3cccc(C)c3)oc12 (stereo not drawn)	-1
CC(=C/c1ccc(C(C)C)cc1)/C=N/NC(=O)c1ccncc1	10*	HuH7 TTR inh=-4;TTR act confirm=0
COc1ccc(-n2nc(C(=O)NCC(=O)NCc3ccco3)c3ccccc3c2=O)cc1	0
C=Cn1cc(CNC[C@H]2O[C@@H](n3cc(C)c(=O)[nH]c3=O)C[C@@H]2O)c(C)n1	11*	HuH7 TTR inh=-13;TTR act confirm=0
COC(=O)c1ccc(NC(=O)CSc2nnc(C)n2-c2ccccc2)cc1	0
COc1ccccc1CN[C@@H]1CC[C@@]23CCCN2C(=O)CCC[C@H]3C1	2
CC(=O)NC(Cc1ccccc1)P(=O)(O)O (stereo not drawn)	-2
C=CCn1cc(-c2cccc(Cl)c2)cc(C#N)c1=O	-3
O=C(Nc1cc(Cl)ccc1N1CCOCC1)c1ccc2c(c1)OCCO2	0
Cc1cc([N+](=O)[O-])nn1CC(=O)Nc1ccc(F)cc1	1
SMILES	TTR transcr act	others
C#CCNC(=O)C[C@H]1C[C@@]2(C(=O)OC)C(=C[C@H](C(C)C)O[C@@H]2C2CC2)N(Cc2cccc3ccccc23)C1=O	0
COC(=O)N[C@H]1CC=C[C@@H]1Cc1cccc(Oc2ccccc2)c1	2
O=C(Cc1ccc(NC(=O)C2CCCN(C(=O)c3ccccc3)C2)cc1)Nc1ccc(C(=O)N2CCOCC2)cc1 (stereo not drawn)	2
C/C=C\C=C/C(=O)Nc1cccc(C2=NOC3(C2)C[C@H](C(N)=O)N(C(=O)CC)C3)c1 (stereo partly drawn)	-2
CCC(C)(C)n1nnnc1C(c1cc2cccc(C)c2[nH]c1=O)N1CCN(C(=O)c2ccco2)CC1 (stereo not drawn)	1
CCOC(=O)c1ccc(NC(=S)N2CCN(C)CC2)cc1	0
COc1ccc(S(=O)(=O)N(C)C[C@H]2Oc3cc(Br)ccc3S(=O)(=O)N([C@H](C)CO)C[C@H]2C)cc1	28*	HuH7 TTR inh=1;TTR act confirm=-1
CC(Oc1cccc2cccnc12)C(=O)N/N=C/c1ccc2c(c1)OCO2 (stereo not drawn)	13*	HuH7 TTR inh=-8;TTR act confirm=-1
COC(=O)[C@]12C[C@H](CC(=O)N3CCCCC3)C(=O)N(Cc3ccco3)C1=C[C@H](C1CCCC1)O[C@@H]2C	0
CCN(c1ccccc1)S(=O)(=O)c1ccc(F)cc1	1
O=C(NCCc1c[nH]c2ccccc12)OCc1cn(-c2ccc(F)cc2F)nn1	4
CCOC(=O)[C@@]12CCC3=C1N(CCC3)C(=O)[C@H](CC(=O)N1CCCCC1)C2	0
CCCC1CCC2(CC1)CCC2OC(=S)Nc1ccccc1OC (stereo not drawn)	0
Cc1csc(NC(=O)c2nc3nccc(C)n3n2)n1	11*	HuH7 TTR inh=-8;TTR act confirm=-1
C[C@@H]1CN([C@H](C)CO)C(=O)CCCn2cc(nn2)CO[C@H]1CN(C)C(=O)Nc1cccc(Oc2ccccn2)c1	1
Cc1cccc(C(=O)N(Cc2nc3ccccc3c(=O)[nH]2)C2CCCC2)c1	-3
CCC[C@H]1CN(c2ccccc2)C(=O)[C@@H]1CC(=O)NC	1
COC(=O)[C@H]1[C@@H](C)N(CCc2cc(OC)c(OC)c(OC)c2)C(=O)N[C@H]1c1ccccc1	-1
CCOC(=O)C1=C[C@@H](C(C)(C)C)N(S(=O)(=O)c2ccc([N+](=O)[O-])cc2)[C@H]1c1ccccc1	-3
CCN1C(=O)[C@H]2[C@@H](c3ccc(C)cc3)N[C@]3(CCCN(CCC(C)C)C3=O)[C@H]2C1=O	20*	HuH7 TTR inh=-5;TTR act confirm=0
CC(C)(C)NC(=O)C1(C)CCC(=O)N1C1CCN(Cc2ccccc2)CC1 (stereo not drawn)	2
Cc1ccnc2nc(C(=O)Nc3nc4ccccc4s3)nn12	5
C[C@H](CO)N1C[C@H](C)[C@@H](CN(C)C(=O)c2ccc(F)cc2)Oc2cc(Br)ccc2S1(=O)=O	1
COc1ccc(C(OC(=O)c2ccco2)C(=O)NC(C)(C)C)cc1 (stereo not drawn)	26*	HuH7 TTR inh=-2;TTR act confirm=-1
COC(=O)[C@@]12CCCCC3=C1N(CCC3)C(=O)[C@H]2CC(=O)NCCC(C)C	0
SMILES	TTR transcr act	others
COc1ccc(/C=C/S(=O)(=O)NCC(C)C)c(CNC(=O)OC(C)(C)C)c1	-1
COC(=O)[C@]12C[C@H](CC(=O)NCCCN3CCCC3=O)C(=O)N(CCC3=CCCCC3)C1=C[C@H](C1CCCC1)O[C@@H]2C	0
COc1ccc(C(=O)NCc2cccnc2)cc1OC	1
O=S(=O)(Oc1ccccc1-c1ccccc1)c1ccccc1	-1
C[C@@H]1CCCN1c1cccc2c1S(=O)(=O)N1CC[C@@H](C1)O2	-1
O=C(COC(=O)C12CC3CC(CC(Br)(C3)C1)C2)NNC(=O)c1ccccc1	0
COc1ccc(/C(O)=C2/C(=O)C(=O)N(CCCN3CCOCC3)C2c2ccc(N(C)C)cc2)cc1 (stereo not drawn)	1
Cn1cccc1/C=N/NC(=O)Cc1ccccc1	1
O=C(C1CC1)N1CCN=C1SCc1cccc(F)c1	0
Cc1ccc(NC(=O)OC2CC3CC2[C@H]2CCCCN2C3)cc1 (stereo partly drawn)	-3
O=C(NCc1ccccc1)c1cc(=O)c2ccccc2o1	26*	HuH7 TTR inh=-13;TTR act confirm=4
